# Rows were chosen to be rich in hits. Some 4.6% of all compounds tested hit in one or more screens of this group.
# Mdm2-MdmX inh – human Mdm2/MdmX binding inhibition | inhibition, % at 8 µM | 330,000 tested, 3% active | SaOS-2 split-luciferase Mdm2/MdmX complementation, luminescence | O15151+Q00987;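 active means inhibition of at least 50% at 8 µM in the primary screen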
# Target sequence (O15151 whole entry, looked up): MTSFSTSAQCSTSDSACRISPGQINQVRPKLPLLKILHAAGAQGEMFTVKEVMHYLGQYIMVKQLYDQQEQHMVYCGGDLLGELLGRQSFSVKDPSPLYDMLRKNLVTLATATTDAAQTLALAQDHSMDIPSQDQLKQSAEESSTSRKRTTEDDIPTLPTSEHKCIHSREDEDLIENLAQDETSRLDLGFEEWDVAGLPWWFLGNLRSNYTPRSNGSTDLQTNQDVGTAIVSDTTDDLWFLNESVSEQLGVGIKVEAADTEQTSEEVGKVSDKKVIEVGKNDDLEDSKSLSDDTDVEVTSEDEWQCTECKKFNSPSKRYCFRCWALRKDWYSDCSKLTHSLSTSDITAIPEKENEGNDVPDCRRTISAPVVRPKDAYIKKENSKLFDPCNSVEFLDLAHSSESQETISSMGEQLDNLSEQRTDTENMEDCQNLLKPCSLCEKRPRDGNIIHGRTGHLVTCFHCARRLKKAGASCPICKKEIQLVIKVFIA
# Target sequence (Q00987 whole entry, looked up): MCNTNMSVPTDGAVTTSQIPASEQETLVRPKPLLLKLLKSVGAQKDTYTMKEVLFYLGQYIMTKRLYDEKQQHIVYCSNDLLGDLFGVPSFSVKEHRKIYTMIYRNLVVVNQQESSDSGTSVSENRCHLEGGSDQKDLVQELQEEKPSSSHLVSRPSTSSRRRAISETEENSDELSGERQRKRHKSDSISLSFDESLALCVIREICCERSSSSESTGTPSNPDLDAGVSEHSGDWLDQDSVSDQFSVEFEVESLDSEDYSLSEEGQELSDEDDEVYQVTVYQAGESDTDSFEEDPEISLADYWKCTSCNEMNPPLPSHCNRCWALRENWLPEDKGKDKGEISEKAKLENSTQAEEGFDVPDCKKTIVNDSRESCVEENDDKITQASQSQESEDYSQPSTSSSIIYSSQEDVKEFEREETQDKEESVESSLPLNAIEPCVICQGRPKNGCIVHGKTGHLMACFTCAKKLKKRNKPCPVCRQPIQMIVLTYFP
# KKLEB cytotox – counter-screen for CF NF-kB inhibitors: cytotoxicity | KKLEB CF airway cells viability, ATPlite luminescence, overnight; active compounds read low; cells stimulated with P. aeruginosa culture filtrate | AID 602141 | 360,000 tested, 0.36% active | activity change (cytotoxicity), % at 5 µM;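 active means corrected activity change at or below -50% at 5 µM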
# HIF-2a block – inhibitors of HIF-2a; 360,000 tested, 0.72% active; 786-0 RCC cells HIF-2a reporter, luciferase luminescence, overnight; inhibition, % at 18.8 µM;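 active means inhibition of the luminescence signal of 40% or more relative to plate controls, in a single-dose primary screen at 18.75 µM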
# CF NFkB inh – cystic fibrosis NF-kB activation inhibition. KKLEB NF-kB-GFP reporter, PAF-induced, GFP fluorescence overnight. inhibition, % at 5 µM. 360,000 tested, 0.86% active;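 active means at least 50% inhibition at 5 µM, scaled per plate between neutral and stimulator controls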;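 further: PAF is a Pseudomonas aeruginosa culture filtrate used as stimulus; plate controls were PAF-stimulated DMSO wells for no effect and unstimulated DMSO wells for full effect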
# ABHD5-PLIN5 inh – ABHD5-PLIN5 protein interaction inhibition | Q00G26+Q8WTS1 | Split G. princeps luciferase complementation, luminescence, 4 h | inhibition, % at 4 µM | 360,000 tested, 0.78% active | AID 602281;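 active means inhibition above the mean inhibition across every tested compound plus 3 SD, cut at about 22% in these data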;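 further: 0% = DMSO only wells and the 100% control is not disclosed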
# Peg3 prom inh-1 – reduces Peg3 promoter-driven luciferase expression in HeLa. HeLa PEG-Prom luciferase reporter, luminescence, overnight. inhibition, % at 20 µM. 360,000 tested, 1.7% active. AID 588405;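 active means inhibition of at least 50% at 20 µM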
# Mdm2 MdmX conf-1 – human Mdm2/MdmX binding inhibition, confirmed; shares compounds with Mdm2-MdmX inh; luminescent assay; inhibition, % at 8 µM; 10,000 tested, 55% active; AID 489028; in the data active means inhibition above about 40%
# FLuc counter – inhibits full-length luciferase, flagging false Mdm2/MdmX hits | shares compounds with Mdm2-MdmX inh | SaOS-2 full-length luciferase counterscreen, luminescence | inhibition, % at 8 µM | 6,200 tested, 77% active | AID 504607;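 active means mean inhibition at 8 µM reaching about 37%, which flags the compound as non-specific, limit read from the data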;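 further: p53-null SaOS-2 cells with luciferase driven by a doxycycline-inducible promoter; compound on cells about two nights before reading with doxycycline added after day one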
# Peg3 prom inh-2 – confirmation of Peg3 promoter inhibitors; 1,300 tested, 84% active; inhibition, % at 20 µM; shares compounds with Peg3 prom inh-1; HeLa PEG-Prom luciferase reporter, luminescence, overnight;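 active means at 20 µM dose, 40% or more inhibition averaged across four replicates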
# Mdm2 MdmX conf-2 – Mdm2/MdmX (human) interaction inhibition, confirmed; shares compounds with HIF-2a block; SaOS-2 split-luciferase Mdm2/MdmX complementation, luminescence; inhibition, % at 8 µM; 740 tested, 99% active; AID 504601;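 active means mean inhibition of the luminescence signal across two replicates at or above 26 percent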
# HIF-2a conf – confirmation of HIF-2a inhibitors | shares compounds with HIF-2a block | 786-0 RCC cells, HIF-2a luciferase reporter luminescence, overnight | inhibition, % at 18.8 µM | 1,800 tested, 56% active | AID 651580;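 active means mean inhibition across four replicates of at least 40 percent at the single tested concentration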
# HIF-1a cs – counter-screen for HIF-2a inhibitors: HIF-1a inhibition in MiaPaCa-2 cells; AID 651589; 1,800 tested, 72% active; inhibition, % at 18.8 µM; MiaPaCa-2 HIF-1a luciferase reporter, desferoxamine, overnight; shares compounds with HIF-2a block;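 active means mean inhibition of the reporter signal across four replicates at the single tested dose of 50% or more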
# * = called active by the depositor; x = not tested or not shown.
SMILES,Mdm2-MdmX inh,KKLEB cytotox,HIF-2a block,CF NFkB inh,ABHD5-PLIN5 inh,Peg3 prom inh-1,Peg3 prom inh-2,others
NC(=O)C1CCN(C2=C(NS(=O)(=O)c3ccccc3)C(=O)c3ccccc3C2=O)CC1,28,6,4,0,-22,7,x,
C[C@@H]1CC2[C@@H]3CC[C@H]4CC(=O)CC[C@]4(C)C3=CC[C@]2(C)[C@@]1(O)C(=O)CO (stereo partly drawn),8,1,-9,-15,11,4,x,
NS(=O)(=O)c1ccc(Sc2nc3ccccc3s2)c([N+](=O)[O-])c1,79*,-53*,16,82*,3,37,x,Mdm2 MdmX conf-1=82*;FLuc counter=56*;Mdm2 MdmX conf-2=97*
O=C(Cc1csc(Nc2nc(=S)[nH]c3ccccc23)n1)NCc1ccccc1Cl,92*,-14,-3,15,4,51*,44*,Mdm2 MdmX conf-1=-11
COc1ccc(Br)cc1[C@H]1[C@H]2C=CC[C@@H](C)[C@@H]2C(=O)N1Cc1ccccc1,58*,-30,44*,47,-1,22,x,Mdm2 MdmX conf-1=37;HIF-2a conf=33;HIF-1a cs=46
CC(C)(C)n1nc(-c2ccc(F)cc2)c2c(N)ncnc21,59*,-8,43*,31,-1,47,x,Mdm2 MdmX conf-1=55*;FLuc counter=50*;HIF-2a conf=45*;HIF-1a cs=22
CC(C)(C)[C@H](N)C(=O)N[C@H]1CCC2C3CC=C4C[C@@H](O)CC[C@]4(C)C3CC[C@@]21C (stereo partly drawn),100*,-68*,94*,-28,1,96*,x,Mdm2 MdmX conf-1=100*;FLuc counter=52*;Mdm2 MdmX conf-2=103*;HIF-2a conf=7;HIF-1a cs=105*
CCOc1ccc(NC(=O)Cn2c(=O)n(CCCC(=O)NC3CCN(Cc4ccccc4)CC3)c(=O)c3ccccc32)cc1,39,5,4,1,4,5,x,
CCN(CC)CCCNC(=O)C(C)n1nc(C)c2sc3ccccc3c2c1=O (stereo not drawn),-19,-5,0,14,-3,-28,x,
O=c1c2ccccc2sc2ccc(C#CC3(O)CCCCC3)cc12,94*,-85*,87*,-25,-5,79*,92*,Mdm2 MdmX conf-1=94*;FLuc counter=25;HIF-2a conf=94*;HIF-1a cs=104*
O=C(N/N=C/c1ccc(OC(=O)c2cccs2)cc1)c1ccccn1,-31,2,-146,-16,-1,-157,x,
COc1ccc(-c2nc3c(c(SCC(=O)N4CCOCC4)n2)Cc2c(CO)cnc(C)c2O3)cc1,58*,1,2,7,4,54*,40*,Mdm2 MdmX conf-1=28
COc1ccc(-c2oc3ncn(CCN4CCOCC4)c(=N)c3c2-c2ccc(OC)cc2)cc1,57*,-24,45*,14,2,39,x,Mdm2 MdmX conf-1=38;FLuc counter=49*;HIF-2a conf=12;HIF-1a cs=86*
Cc1cc(Cl)n2nc(C)c(-c3ccc(Cl)cc3)c2n1,91*,-30,66*,33,-2,104*,x,Mdm2 MdmX conf-1=52*;FLuc counter=15;HIF-2a conf=9;HIF-1a cs=100*
CCOC(=O)C(CC)(CC)C(=O)/C=C/c1cccc(Br)c1,97*,1,87*,24,18,109*,x,Mdm2 MdmX conf-1=66*;FLuc counter=29;HIF-2a conf=69*;HIF-1a cs=104*
Nc1nc2ccccc2n1CCOc1ccc(F)cc1,29,-6,19,-8,-4,16,x,
Cc1ccc(-c2nc3ncccc3o2)cc1NC(=O)Cc1ccc(Cl)cc1,93*,-4,-2,-6,-1,51*,25,Mdm2 MdmX conf-1=26
Cc1cc(C)c(S(=O)(=O)N2CCOC2CNC(=O)C(=O)NCc2ccncc2)c(C)c1 (stereo not drawn),3,-12,7,11,-4,0,x,
COc1ccc(CNc2cccnc2)c(OC)c1OC,x,0,-32,-12,-1,9,x,
Oc1ccc(N=Nc2c(O)ccc3ccccc23)cc1,16,28,-284,-25,10,-149,x,
O=C(CCCl)N1CCN(c2nc(-c3ccccc3)cs2)CC1,-22,0,-253,-14,-6,-157,x,
Cc1ccc(-c2csc(NC(=O)C[n+]3cc(-c4ccccc4)n4c3CCC4)n2)cc1,18,-2,-106,3,14,-111,x,
COc1ccc2nc(C)cc(SCC(=O)NNC(=O)COc3ccccc3)c2c1,-11,-9,18,6,-1,3,x,
Cc1nn(Cc2ccc(Cl)cc2Cl)c(C)c1NC(=O)CCl,78*,-3,16,15,0,44,x,Mdm2 MdmX conf-1=92*;FLuc counter=62*;Mdm2 MdmX conf-2=103*
COc1ccc(Nc2oc(COc3ccc(Cl)cc3)nc2C#N)cc1,61*,-9,50*,-3,-9,47,x,Mdm2 MdmX conf-1=44*;FLuc counter=77*;HIF-2a conf=34;HIF-1a cs=51*
SMILES,Mdm2-MdmX inh,KKLEB cytotox,HIF-2a block,CF NFkB inh,ABHD5-PLIN5 inh,Peg3 prom inh-1,Peg3 prom inh-2,others
C[C@H]1CCCCO[C@H](CN(C)CC2CCCCC2)[C@@H](C)CN([C@@H](C)CO)C(=O)c2cc(NS(=O)(=O)c3ccccc3)ccc2O1,x,6,-32,11,1,16,x,
O=S1(=O)C[C@@H](N2CCN(CC3CC3)CC2)[C@H](COCc2ccccc2)N1,x,7,4,-6,5,-22,x,
CSC(=NS(=O)(=O)c1ccccc1)NNC(=O)c1c(-c2c(Cl)cccc2Cl)noc1C,x,-9,4,18,-6,6,x,
C=CCSc1nnc(NC(=O)c2nc(SCC)ncc2Cl)s1,9,22,18,-15,12,0,x,
CCn1cc(C(=O)NCCC(C)C)c(=O)c2cc(F)c(N3CCN(C(=O)c4ccco4)CC3)cc21,54*,-17,12,7,-5,64*,49*,Mdm2 MdmX conf-1=42*;FLuc counter=63*
COc1ccc(-c2nc(N=Nc3ccc(O)cc3)n[nH]2)cc1,-17,25,-111,-28,1,-68,x,
CC(=O)OC(c1nc2ccccc2c(=O)n1C1CC2(OC1=O)c1ccccc1N1C(=O)C(C)(C)N(O)C12)C(C)C (stereo not drawn),24,-5,6,-21,-2,19,x,
Cc1cc(C(=O)O/N=C(\N)c2ccc(C(C)(C)C)cc2)no1,-103,6,-286,-4,1,-361,x,
COc1ccc(/C=C2\SC(=S)N(CCCC(=O)Nc3ccc(O)cc3)C2=O)cc1,76*,5,45*,-24,13,-42,x,Mdm2 MdmX conf-1=66*;FLuc counter=54*;Mdm2 MdmX conf-2=103*
O=C(NCCc1ccccc1)c1ccc2c(c1)OCCCO2,97*,-52*,92*,3,-9,108*,94*,Mdm2 MdmX conf-1=94*;FLuc counter=52*;Mdm2 MdmX conf-2=99*
CCOC(=O)C(C(=O)OCC)C(C(=O)OCC)N1CCOCC1 (stereo not drawn),100*,-5,90*,29,0,106*,x,Mdm2 MdmX conf-1=-16;HIF-2a conf=98*;HIF-1a cs=107*
COc1ccc(S(=O)(=O)N(C)[C@H]2C[C@H]3c4cc(Oc5ccccc5C)ccc4CCN3C(=O)[C@H]2[C@H](C)O)cc1,x,-19,4,33,2,22,x,
CC(=O)Nc1ccc(NC(=O)COC(=O)c2c(C)nn(-c3ccccc3)c2C)cc1,-8,8,-37,-32,-2,-16,x,
CCc1nn(CCCC(=O)NCc2ccccc2C)c(=O)c2cc3occc3n12,11,2,-7,-1,8,1,x,

# Source: PubChem BioAssay
